# Measurements: PubChem BioAssay (NCATS)
# “And” between values parts separate entries of the source, which are not always exact repeats. Equal values may be shown once. Results filed as inconclusive are left out. Entries that show only a call come without a potency. The source made the active and inactive calls. The call rests on the fitted dose curve; in most records, active means well fitted curve in the direction sought with a large enough effect; inconclusive means small, poorly fitted or top-dose-only effect, or another doubt; inactive means no such curve, though single readings can be large; an effect the other way counts as inactive or inconclusive.
# Columns and labels:
# [1] = qHTS of pediatric cancer cell lines to identify multiple opportunities for drug repurposing: Confirmatory screen for OHS-50 cells (AID 1347128);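 further: compound exposure lasted 48 h at 37 degrees C; nearly all actives have a fitted effect of over 55% in size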; further: potency means the concentration at half of the fitted maximal effect
# Method in brief: (§1)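 Viability after 48 h compound treatment at 37C, 500-1,000 cells/well, read as ATP luminescence with CellTiter-Glo. Primary screens used 11-point (MIPE, 0.78 nM-46 µM) or 8-point (NPC, 0.59 nM-46 µM) final concentrations; follow-up screens used 11-point dilutions.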
# [2] = qHTS of pediatric cancer cell lines to identify multiple opportunities for drug repurposing: Confirmatory screen for SK-N-SH cells (AID 1347129);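 further: cells exposed to compound for 48 h before viability read; nearly all actives have a fitted effect of over 60% in size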; further: potency means the concentration at half of the fitted maximal effect
# Method in brief: as §1
# [3] = tested on: Zika virus NS2B-NS3 protease; assay: Primary screen GU AMC qHTS for Zika virus inhibitors (AID 1347154); further: nearly all actives have a fitted effect of over 70% in size; further: potency means the concentration at half of the fitted maximal effect
# Method in brief: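 Unlinked Zika NS2B hydrophilic domain–NS3 protease complex at 25 nM in 10 mM Tris-HCl pH 8.0, 0.01% Tween 20, with an AMC peptide substrate. Fluorescence change (340/450 nm) over 15 min at room temperature, normalized to controls, fitted to 4-parameter Hill.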
# [4] = target: Furin (Homo sapiens) (UniProt P09958); assay: Furin counterscreen qHTS for Zika virus inhibitors (AID 1347149); further: nearly all actives have a fitted effect of over 70% in size; further: potency means the concentration at half of the fitted maximal effect
# Sequence of Furin (Homo sapiens) (P09958 whole entry, looked up): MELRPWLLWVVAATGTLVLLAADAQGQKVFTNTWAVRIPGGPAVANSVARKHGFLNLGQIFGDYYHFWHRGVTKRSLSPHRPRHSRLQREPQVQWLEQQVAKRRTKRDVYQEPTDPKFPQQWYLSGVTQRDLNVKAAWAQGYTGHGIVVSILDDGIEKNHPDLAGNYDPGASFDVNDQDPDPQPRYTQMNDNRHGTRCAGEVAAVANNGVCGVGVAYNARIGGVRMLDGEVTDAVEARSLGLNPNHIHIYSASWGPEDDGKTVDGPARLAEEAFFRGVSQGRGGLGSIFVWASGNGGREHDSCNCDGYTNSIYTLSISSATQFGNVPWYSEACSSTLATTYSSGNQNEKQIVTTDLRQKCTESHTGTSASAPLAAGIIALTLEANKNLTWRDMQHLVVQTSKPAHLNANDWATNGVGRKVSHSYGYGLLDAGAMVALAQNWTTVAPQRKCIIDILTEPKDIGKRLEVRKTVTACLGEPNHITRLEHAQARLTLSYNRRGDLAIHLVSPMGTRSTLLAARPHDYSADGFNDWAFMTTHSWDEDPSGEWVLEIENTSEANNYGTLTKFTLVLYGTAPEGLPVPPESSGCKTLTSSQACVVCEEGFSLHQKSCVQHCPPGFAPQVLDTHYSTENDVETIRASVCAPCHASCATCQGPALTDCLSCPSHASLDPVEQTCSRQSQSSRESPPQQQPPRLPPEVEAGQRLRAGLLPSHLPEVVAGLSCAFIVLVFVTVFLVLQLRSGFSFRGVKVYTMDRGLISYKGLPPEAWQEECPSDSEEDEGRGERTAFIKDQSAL
# Method in brief: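 Fluorogenic cleavage of BOC-RVRR-AMC (2 microM final, Km ~15 µM) was monitored (ex 340, em 450 nm) at 37C after 15 min RT preincubation of 5 nM furin with compounds in HEPES pH 7.0 buffer with CaCl2 and Triton X-100. Percent inhibition was fitted to a 4-parameter Hill curve.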
# [5] = tested on: Zika virus NS2B-NS3 protease (linked construct); assay: Confirmatory screen NINDS AMC qHTS for Zika virus inhibitors (AID 1347152); further: nearly all actives have a fitted effect of over 70% in size; further: potency means the concentration at half of the fitted maximal effect
# Method in brief: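 In this dose-response qHTS, AMC release from 10 microM Bz-Nle-KRR-AMC by 1 nM linked protease is measured over 15 minutes (about 20% conversion) at pH 8.0. Percent inhibition is fitted to a 4-parameter Hill curve.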
# [6] = tested on: Zika virus NS2B-NS3 protease (unlinked complex); assay: Confirmatory screen GU AMC qHTS for Zika virus inhibitors (AID 1347153); further: nearly all actives have a fitted effect of over 70% in size
# Method in brief: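 Noncovalent NS2B hydrophilic domain/NS3 protease complex (25 nM) in 10 mM Tris-HCl pH 8.0, 0.01% Tween 20 was preincubated 15 min at room temperature with compounds. Then 10 µM AMC substrate (Km 18.3 µM) was added; fluorescence was read over 15 min and fitted to a 4-parameter Hill equation.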
# [7] = Confirmatory screen GU Rhodamine qHTS for Zika virus inhibitors qHTS (AID 1347157)
# Method in brief: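 Compounds, tested up to 114 microM, were incubated for 15 minutes with 25 nM unlinked NS2B-NS3 protease at pH 8.0. Cleavage of 1.5 microM Rhodamine110 substrate was then followed by fluorescence for 15 minutes.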
# [8] = ZIKV-mCherry secondary qHTS for Zika virus inhibitors (AID 1347158); further: top concentration of the series differs between compounds
# Method in brief: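 Vero cells (5,000/well) were given compound, then infected with ZIKV-mCherry at MOI 1 for 48–72 h at 37 °C. After PFA fixation and Hoechst staining, imaging gave percent mCherry-positive cells. The positivity threshold was RFU above 450, 3 SD over negative controls.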
# [9] = target: N-terminal Xaa-Pro-Lys N-methyltransferase 1 (Homo sapiens) (UniProt Q9BV86); assay: qHTS Assay for Inhibitors of N-terminal methyltransferase 1 (NTMT1): LOPAC validation of the NTMT1 SAHH-coupled ThioGlo3 Assay (AID 1347143); conditions: recombinant NTMT1, SAHH-coupled ThioGlo3 fluorescence
# Sequence of N-terminal Xaa-Pro-Lys N-methyltransferase 1 (Homo sapiens) (Q9BV86 whole entry, looked up): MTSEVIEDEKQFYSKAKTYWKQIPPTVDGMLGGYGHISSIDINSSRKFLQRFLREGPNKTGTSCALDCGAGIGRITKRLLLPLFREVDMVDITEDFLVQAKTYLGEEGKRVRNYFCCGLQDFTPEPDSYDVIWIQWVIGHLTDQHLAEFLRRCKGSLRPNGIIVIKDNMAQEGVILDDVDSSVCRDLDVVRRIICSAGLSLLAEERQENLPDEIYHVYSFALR
# Method in brief: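 Recombinant human NTMT1 (125nM) was pre-incubated 1 min at room temperature with compounds over a concentration range, then a mix of 100uM SAM, 10uM SAHH and 15uM ThioGlo3 (concentrations in added reagent) was added. ThioGlo3 fluorescence (ex 340/em 450nm) after 30 min was normalized to the initial reading.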
# [10] = tested on: Zika virus NS2B-NS3 protease (unlinked); assay: Optimization of GU AMC qHTS for Zika virus inhibitors: Unlinked NS2B-NS3 protease assay (AID 1347151); conditions: recombinant ZIKV NS2B-NS3 protease, fluorogenic AMC substrate; further: potency means the concentration at half of the fitted maximal effect; nearly all actives have a fitted effect of over 80% in size
# Method in brief: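 Percent inhibition is derived from the 15-min change in AMC fluorescence, normalized against no-inhibitor and no-enzyme controls, then fitted to a 4-parameter Hill curve. Aprotinin was the intraplate control.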
compound,measurement,setting,value
CC(C)CC(=O)Nc1n[nH]c2c1CN(C(=O)C1CCN(C)CC1)C2(C)C,Potency,[1],5.85 µM (active)
same,Potency,[2],4.18 µM (active)
same,Potency,[3],inactive
Cn1c2ccccc2c2c3c(c4c5ccccc5n(CCC#N)c4c21)CNC3=O,Potency,[1],11.7 µM (active)
same,Potency,[2],14.8 µM (active)
same,Potency,[3],inactive
CNC(=O)CN1CCC(Oc2cc3c(Nc4cccc(Cl)c4F)ncnc3cc2OC)CC1,Potency,[2],inactive
same,Potency,[3],inactive
Cc1ccc(NC(=O)C2(c3ccc4c(c3)OC(F)(F)O4)CC2)nc1-c1cccc(C(=O)O)c1,Potency,[2],inactive
CCOc1cc2ncc(C#N)c(Nc3ccc(F)c(Cl)c3)c2cc1NC(=O)C=CCN(C)C,Potency,[1],0.147 µM (active)
same,Potency,[3],inactive
COc1ccc(OC)c(-c2nnc3ccc(-c4ccc(OC)c(O[C@@H]5CCOC5)c4)nn23)c1,Potency,[1],6.57 µM (active)
same,Potency,[3],inactive
Cn1c(=O)n(-c2ccc(C(C)(C)C#N)cc2)c2c3cc(-c4cnc5ccccc5c4)ccc3ncc21,Potency,[1],5.85 µM (active)
same,Potency,[3],inactive
O=c1[nH]nc(Sc2ncc([N+](=O)[O-])s2)n1-c1ccc2c(c1)OCCO2,Potency,[1],13.1 µM (active)
same,Potency,[2],9.35 µM (active)
same,Potency,[3],inactive
CC=C1NC(=O)[C@H]2CSSCCC=C[C@H](CC(=O)N[C@H](C(C)C)C(=O)N2)OC(=O)[C@H](C(C)C)NC1=O,Potency,[1],inactive
same,Potency,[2],inactive
same,Potency,[3],inactive
CN(C)CCCN=c1c2ccccc2n(C)c2[nH]c(=O)n(C)c(=O)c12,Potency,[2],inactive
same,Potency,[3],inactive
COc1cc(-c2nn(C3CCC(N4CCN(C(C)=O)CC4)CC3)c3ncnc(N)c23)ccc1NC(=O)c1cc2ccccc2n1C (stereo not drawn),Potency,[3],inactive
COc1cc(=C2C=c3ccccc3=N2)[nH]c1=Cc1[nH]c(C)cc1C,Potency,[2],1.24 µM (active)
same,Potency,[3],inactive
CC[C@@H]1C(=O)N(C)c2cnc(Nc3ccc(C(=O)NC4CCC(N5CCN(CC6CC6)CC5)CC4)cc3OC)nc2N1C(C)C (stereo partly drawn),Potency,[2],inactive
same,Potency,[3],inactive
COc1cc2c(NC3CCN(C(C)C)CC3)nc(C3CCCCC3)nc2cc1OCCCN1CCCC1,Potency,[2],7.43 µM (active)
same,Potency,[3],inactive
Cn1cc(-c2[nH]c3cc(NC(=O)[C@H](N)C4CCCCC4)cc4c3c2C=NNC4=O)cn1,Potency,[3],inactive
CCOC(=O)C1=C(C)NC2=C(C(=O)CC(C)(C)C2)C1c1ccc(-c2ccccc2)cc1 (stereo not drawn),Potency,[4],19.2 µM (active)
same,Potency,[5],17.1 µM (active)
CC(C)c1ccccc1Cc1cc(C(=O)Nc2ccc(S(=O)(=O)c3ccccc3C(C)(C)C)cc2)c(O)c(O)c1O,Potency,[4],inactive
same,Potency,[5],inactive
same,Potency,[6],inactive
Cc1cn2cc(C(=O)N(C)CCO)cc(N[C@@H]3CCOc4cccc(C)c43)c2n1,Potency,[3],inactive
N#Cc1c(O)c2c(-c3ccc(-c4ccccc4O)cc3)csc2[nH]c1=O,Potency,[4],inactive
same,Potency,[5],4.82 µM (active) and 8.79 µM (active)
same,Potency,[6],9.61 µM (active)
same,Potency,[7],2.21 µM (active)
same,Potency,[8],inactive
O=C(NCCCNc1nc(Nc2cccc(NC(=O)N3CCCC3)c2)ncc1I)c1cccs1,Potency,[3],inactive
O=c1c2ccccc2nc2n1CCc1c-2[nH]c2ccccc12,Potency,[9],56.2 µM (active)
same,Potency,[4],42.9 µM (active)
same,Potency,[10],26.7 µM (active)
same,Potency,[5],24.1 µM (active)
same,Potency,[3],30.4 µM (active)
COc1cc(C(=O)NS(=O)(=O)c2ccccc2C)ccc1Cc1cn(C)c2ccc(NC(=O)OC3CCCC3)cc12,Potency,[5],9.61 µM (active)
same,Potency,[6],17.1 µM (active)
same,Potency,[3],12.6 µM (active)
CC(C)(C)NC(=O)[C@H]1CN(Cc2cccnc2)CCN1C[C@@H](O)C[C@@H](Cc1ccccc1)C(=O)N[C@H]1c2ccccc2C[C@H]1O,Potency,[2],inactive
same,Potency,[3],inactive
Cc1nc(Nc2n[nH]c3c2CN(C(=O)N[C@H](CN(C)C)c2ccccc2)C3(C)C)c2sccc2n1,Potency,[2],inactive
same,Potency,[3],inactive
CCN(CC)CCCCNc1ncc2cc(-c3cc(OC)cc(OC)c3)c(NC(=O)NC(C)(C)C)nc2n1,Potency,[4],24.1 µM (active)
same,Potency,[6],inactive
same,Potency,[3],21.5 µM (active)
CN1CCC(CNc2ccc3ncc(-c4cccc(OC(F)(F)F)c4)n3n2)CC1,Potency,[4],21.5 µM (active)
same,Potency,[5],27.1 µM (active)
same,Potency,[3],24.1 µM (active)
CC(C)c1cc(C(=O)N2Cc3ccc(CN4CCN(C)CC4)cc3C2)c(O)cc1O,Potency,[2],0.469 µM (active)
same,Potency,[3],inactive
O=C(O)C1(Cc2cccc(Nc3nccs3)n2)CCC(Oc2cccc(Cl)c2F)CC1 (stereo not drawn),Potency,[4],inactive
same,Potency,[7],6.98 µM (active)
Nc1ccn([C@@H]2O[C@H](CO)[C@H](O)C2(F)F)c(=O)n1,Potency,[2],inactive
same,Potency,[3],inactive
c1ccc2c(CCNc3ccc(Nc4ccncc4)cc3)c[nH]c2c1,Potency,[3],inactive
